Screening data (PubChem)
miR-122 inh – miR-122 suppressors via Renilla sensor increase, primary screen, cell-based, Huh7 psiCHECK-miR122, Renilla luciferase, single point; 48 h; activation, % at 12.5 µM; 340,000 compounds, 0.14% hits; AID 623901, 2012;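 active = mean activation of 30% or more, with every replicate also reaching 30%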;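 note: 0% = median of neutral control wells and 100% = median of positive control wells; higher luciferase signal means stronger suppression of miR-122 activity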
An asterisk follows results filed as active. The full list was thinned out, with hits kept by preference.

SMILES | miR-122 inh
CN1C(=O)c2cc(NC(=O)C3CC3)ccc2OC[C@@H]2O[C@H](CC(=O)NCCN3CCCC3)CC[C@H]21 | 45*
C[C@H](CO)N1C[C@H](C)[C@@H](CN(C)C(=O)CC2CC2)Oc2ncc(C#CCC3CCCC3)cc2C1=O | 1
C[C@H](CO)N1C[C@H](C)[C@@H](CN(C)C(=O)CN2CCOCC2)Oc2cc(C#Cc3cccc(F)c3)ccc2S1(=O)=O | 3
CCCNC(=O)C[C@@H]1CC[C@@H]2[C@@H](COc3ccc(NC(=O)Nc4ccccc4F)cc3C(=O)N2C)O1 | 50*
C[C@@H]1CN([C@H](C)CO)C(=O)c2cc(/C=C/c3ccccc3)cnc2O[C@@H]1CN(C)C(=O)c1cccc(F)c1 | 3
C[C@H]1CN([C@@H](C)CO)C(=O)c2cc(C#CCN(C)C)cnc2O[C@@H]1CN(C)C(=O)Cc1ccncc1 | 2
CCC(=O)N(C)C[C@H]1Oc2cc(C#Cc3ccccc3)ccc2S(=O)(=O)N([C@H](C)CO)C[C@H]1C | 56*
COC(=O)C[C@H]1CC[C@H]2[C@H](COc3ccc(NS(=O)(=O)c4ccc(F)cc4)cc3C(=O)N2C)O1 | 37*
C[C@@H]1CN([C@H](C)CO)C(=O)c2cc(-c3cccc(C#N)c3)cnc2O[C@H]1CN(C)C(=O)C1CCCCC1 | 4
C[C@H]1CN([C@@H](C)CO)C(=O)c2cc(C#CCC3CCCC3)cnc2O[C@@H]1CN(C)CC1CCOCC1 | -9
Cc1noc(C)c1NC(=O)N(C)C[C@H]1Oc2cc(C#CCC(C)C)ccc2S(=O)(=O)N([C@H](C)CO)C[C@H]1C | -45
C[C@@H]1CN([C@H](C)CO)S(=O)(=O)c2ccc(-c3ccccc3)cc2O[C@@H]1CN(C)C(=O)c1ccc2c(c1)OCO2 | 36*
C[C@H](CO)N1C[C@H](C)[C@@H](CN(C)CC2CCCC2)Oc2ncc(-c3cccc(F)c3)cc2C1=O | -4
CSc1cccc(NS(=O)(=O)c2cc(Br)cnc2N)c1 | -106
COCC#Cc1cnc2c(c1)C(=O)N([C@@H](C)CO)C[C@@H](C)[C@@H](CN(C)C(=O)C1CCOCC1)O2 | -10
O=C(C1CCOCC1)N1[C@H](CO)[C@H]2c3ccccc3NC[C@H]21 | 42*
O=C(Cc1ccccc1)N1C[C@@H]2[C@H](c3ccccc31)[C@H](CO)N2C(=O)Nc1ccc(F)cc1 | -92
C[C@H]1CN([C@@H](C)CO)S(=O)(=O)c2ccc(-c3cccnc3)cc2O[C@@H]1CN(C)Cc1ccccn1 | -2
C[C@H]1CN([C@@H](C)CO)C(=O)c2cc(-c3cccc(C(=O)N(C)C)c3)cnc2O[C@@H]1CN(C)C(=O)Cc1ccccn1 | -3
C[C@H]1CN([C@@H](C)CO)C(=O)c2cc(-c3ccncc3)cnc2O[C@@H]1CN(C)C(=O)Cc1ccccn1 | -2
O=C(/C=C/Nc1cccc([N+](=O)[O-])c1)c1cccs1 | -93
C[C@@H]1CN([C@H](C)CO)C(=O)c2cc(C#Cc3ccc(F)cc3)cnc2O[C@@H]1CN(C)Cc1ccccn1 | -2
C[C@@H]1CN([C@H](C)CO)S(=O)(=O)c2ccc(-c3ccncc3)cc2O[C@H]1CN(C)C(=O)C1CC1 | -13
COc1ccc(C(=O)N[C@H](C(=O)Nc2nc3ccccc3[nH]2)C(C)C)cc1 | -117
Cc1ccc(-c2cnc3c(c2)C(=O)N([C@H](C)CO)C[C@H](C)[C@@H](CN(C)C(=O)c2ccncc2)O3)cc1 | -8
SMILES | miR-122 inh
C[C@@H](O)C#Cc1ccc2c(c1)O[C@H](CN(C)C(=O)c1ccncc1)[C@@H](C)CN([C@@H](C)CO)S2(=O)=O | -10
CCCNC(=O)NC[C@@H]1[C@@H](c2ccc(C3=CCCC3)cc2)[C@@H](CO)N1C(=O)CC | -143
C[C@@H]1CN([C@H](C)CO)S(=O)(=O)c2ccc(C#Cc3ccncc3)cc2O[C@@H]1CN(C)C(=O)Nc1ccc2c(c1)OCO2 | 49*
C[C@@H]1CN([C@H](C)CO)C(=O)c2cc(-c3cccc(F)c3)cnc2O[C@H]1CN(C)C(=O)c1cccc(F)c1 | 0
C[C@@H]1CN([C@H](C)CO)S(=O)(=O)c2ccc(-c3ccncc3)cc2O[C@H]1CN(C)Cc1ccccc1 | -8
CCCNC(=O)Nc1ccc2c(c1)OC[C@H](C)N(C)C[C@H](C)[C@@H](OC)CN(C)C2=O | -2
C[C@@H]1CN([C@H](C)CO)C(=O)Cc2cc(NC(=O)Nc3cccc4ccccc34)ccc2O[C@@H]1CN(C)C(=O)Nc1cccc2ccccc12 | -99
CO[C@@H]1CN(C)C(=O)c2cc(NC(=O)Cc3ccccc3)ccc2OC[C@H](C)N(C)C[C@@H]1C | 1
C[C@H]1CN([C@@H](C)CO)S(=O)(=O)c2ccc(C#CC(C)(C)O)cc2O[C@H]1CN(C)C(=O)C1CCC1 | 5
C[C@H](CO)N1C[C@H](C)[C@H](CN(C)CC2CCCC2)Oc2ncc(C#Cc3cccc(F)c3)cc2C1=O | 4
CN(C(=O)C12CC3CC(CC(C3)C1)C2)C1CCS(=O)(=O)C1 (stereo not drawn) | 36*
Cc1ccc(S(=O)(=O)Nc2ccc(C(=O)NCc3ccccn3)cc2)cc1 | -199
CCC(=O)Nc1ccc2c(c1)OC[C@@H](C)NC[C@H](C)[C@@H](OC)CN(C)C2=O | -2
CN(C)CC(=O)N1CCCCN2[C@@H](CO)[C@@H](c3ccc(/C=C/c4ccccc4)cc3)[C@@H]2C1 | 32*
CO[C@H]1CN(C)C(=O)c2cc(NC(=O)C3CCOCC3)ccc2OC[C@@H](C)N(C)C[C@@H]1C | -4
COc1ccc(S(=O)(=O)NCc2ccccn2)cc1NC(=O)c1ccc(C)cc1 | -94
C[C@@H]1CN([C@@H](C)CO)C(=O)c2cc(-c3cccc(C#N)c3)cnc2O[C@@H]1CN(C)Cc1ccccc1 | 3
C[C@@H]1CN([C@H](C)CO)S(=O)(=O)c2ccc(-c3ccccc3)cc2O[C@@H]1CN(C)Cc1ccccc1C(=O)O | -14
COCC(=O)N(C)C[C@@H]1Oc2ncc(/C=C/c3ccccc3)cc2C(=O)N([C@H](C)CO)C[C@H]1C | -1
CCC(=O)Nc1ccc2c(c1)OC[C@H](C)N(Cc1ccccc1F)C[C@@H](C)[C@H](OC)CN(C)C2=O | -1
COCC(=O)Nc1ccc2c(c1)C(=O)N(C)C[C@H](OC)[C@H](C)CN(C(=O)COC)[C@H](C)CO2 | -2
CC(=O)N(C)C[C@H]1Oc2cc(C#CC3CCCCC3)ccc2S(=O)(=O)N([C@@H](C)CO)C[C@H]1C | 13
O=[N+]([O-])c1ccc(/C=N/n2cnc3ccccc32)s1 | 48*
CCCC#Cc1ccc2c(c1)O[C@H](CN(C)S(C)(=O)=O)[C@H](C)CN([C@H](C)CO)S2(=O)=O | -16
C[C@H]1CN([C@@H](C)CO)S(=O)(=O)c2ccc(C#Cc3ccncc3)cc2O[C@@H]1CN(C)C(=O)C1CCCCC1 | -29
O=C(Nc1ccccc1)c1cc([N+](=O)[O-])ccc1NC1CCCCC1 | -123
C[C@@H]1CN([C@@H](C)CO)C(=O)c2cc(C#Cc3cccc(F)c3)cnc2O[C@@H]1CN(C)C(=O)C1CC1 | 8
COc1cccc(-c2cnc3c(c2)C(=O)N([C@H](C)CO)C[C@H](C)[C@H](CN(C)Cc2cccnc2)O3)c1 | -4
C[C@H](CO)N1C[C@H](C)[C@@H](CN(C)C(=O)CN(C)C)Oc2ncc(C#C[C@@H](C)O)cc2C1=O | 6
